This is an account of results in ChEMBL document CHEMBL2218924, “A broad activity screen in support of a chemogenomic map for kinase signalling research and drug discovery” (Biochem J, 2013).

Structures are written as SMILES.

The assay deals with T1, Tyrosine-protein kinase ZAP-70 (Homo sapiens) (UniProt P43403).
T1 sequence (whole entry): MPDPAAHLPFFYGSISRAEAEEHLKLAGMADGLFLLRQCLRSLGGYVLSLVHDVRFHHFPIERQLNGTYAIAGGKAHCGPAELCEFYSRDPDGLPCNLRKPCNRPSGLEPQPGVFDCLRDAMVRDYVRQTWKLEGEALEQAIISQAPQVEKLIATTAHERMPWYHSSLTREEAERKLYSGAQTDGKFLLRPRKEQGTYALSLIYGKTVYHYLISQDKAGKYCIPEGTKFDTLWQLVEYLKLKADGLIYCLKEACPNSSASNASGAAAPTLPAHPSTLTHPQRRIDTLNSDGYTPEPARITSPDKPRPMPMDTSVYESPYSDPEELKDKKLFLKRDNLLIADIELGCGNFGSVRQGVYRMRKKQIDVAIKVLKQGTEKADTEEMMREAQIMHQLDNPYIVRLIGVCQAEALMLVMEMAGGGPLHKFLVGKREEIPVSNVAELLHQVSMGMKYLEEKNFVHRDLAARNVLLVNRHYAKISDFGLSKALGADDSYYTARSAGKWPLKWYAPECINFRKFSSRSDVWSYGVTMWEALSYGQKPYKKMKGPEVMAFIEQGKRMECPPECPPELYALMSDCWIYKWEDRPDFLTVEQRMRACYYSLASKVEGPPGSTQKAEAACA
The conditions noted are these: at 10 µM.
Broadly, the residual activity is the signal under treatment as a percentage of the control signal. For `O=Nc1c(-c2c(O)[nH]c3ccccc23)[nH]c2ccccc12`, the residual activity came out at 91%.

As for `CC#CC(=O)Nc1cc2c(Nc3ccc(F)c(Cl)c3)ncnc2cn1`, the residual activity came to 100%.

On to `Fc1ccc(-c2nc3n(c2-c2ccncc2)CCS3)cc1`, for which the residual activity worked out at 124%.

With `Nc1ncnc2c1c(-c1ccc(Oc3ccccc3)cc1)cn2C1CCCC1`, the residual activity is 99%.

For `O=C1NC(=O)c2c1c1c3ccccc3[nH]c1n1cncc21`, the residual activity was determined as 102%.

Regarding `Cc1nc(-c2ccccc2)c(-c2ccncc2)o1`, the residual activity was 135%.

As to `N#C/C(=C\c1ccc(O)c(O)c1)C(=O)NCc1ccccc1`, the residual activity is 129%.

On to `Nc1ccc2ncnc(NCCc3ccc(Oc4ccccc4)cc3)c2c1`, for which the residual activity came to 108%.

Take `CC(C)c1nn(-c2c(Cl)cccc2Cl)c2nc(Cc3ccc(OCCO)cc3)[nH]c(=O)c12`: the residual activity was determined as 84%.

`O=C(CCCc1ccc(-c2ccccc2F)cc1)Nc1ccc(O)cc1`: the residual activity came to 109%.

As for `COc1cc2ncnc(Nc3ccc(NC(=O)c4ccccc4)cc3)c2cc1OC`, the residual activity was found to be 104%.

As for `COc1cc2nccc(Oc3ccc(NC(=O)Nc4cc(C)on4)c(Cl)c3)c2cc1OC`, the residual activity worked out at 107%.

Regarding `CCOc1cc2ncnc(Nc3cccc(Br)c3)c2cc1OCC`, the residual activity amounted to 119%.

Turning to `O=C(Nc1ccc(Cl)cc1)c1ccccc1NCc1ccncc1`, the residual activity is 142%.

Regarding `Cc1ccc(S(=O)(=O)/C=C/C#N)cc1`, the residual activity worked out at 118%.

As to `COc1cccc(-c2cc(=O)c3ccccc3o2)c1N`, the residual activity came to 120%.
